Rows were chosen to be rich in hits. Some 6.9% of all compounds tested hit in one or more screens of this group.
S-ASM inh: human S-ASM enzyme inhibition; Potency, µM (series often up to 57.5 µM), hits mostly inhibitors; 340,000 tested, 0.006% active; AID 504937; P17405; placental ASM, HMU-PC fluorogenic substrate, 60 min
Target sequence (P17405 47-631 limits assumed): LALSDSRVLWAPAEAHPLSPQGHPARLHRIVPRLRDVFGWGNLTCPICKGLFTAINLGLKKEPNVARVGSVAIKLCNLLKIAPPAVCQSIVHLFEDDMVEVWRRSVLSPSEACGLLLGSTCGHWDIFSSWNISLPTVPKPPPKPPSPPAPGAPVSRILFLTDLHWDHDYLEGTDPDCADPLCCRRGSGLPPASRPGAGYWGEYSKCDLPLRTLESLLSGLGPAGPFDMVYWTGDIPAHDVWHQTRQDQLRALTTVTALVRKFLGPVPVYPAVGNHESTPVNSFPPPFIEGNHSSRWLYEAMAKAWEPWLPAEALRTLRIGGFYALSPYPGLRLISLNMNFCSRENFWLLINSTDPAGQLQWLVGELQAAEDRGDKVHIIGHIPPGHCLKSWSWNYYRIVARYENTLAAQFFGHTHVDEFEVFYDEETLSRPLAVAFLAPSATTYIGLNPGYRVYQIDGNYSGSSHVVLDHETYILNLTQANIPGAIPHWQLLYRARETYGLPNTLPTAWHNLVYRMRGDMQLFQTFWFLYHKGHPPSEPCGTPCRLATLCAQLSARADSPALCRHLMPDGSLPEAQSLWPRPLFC
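qHTS format. ASM enzyme prepared from human placenta hydrolyses the fluorogenic substrate HMU-PC0 (9 uM final) over 60 min at 37 °C after a 10 min compound preincubation.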
MCF10A rereplic: induces DNA re-replication in MCF 10a normal breast cells; MCF 10A DNA re-replication, Hoechst nuclear intensity, 48 h; Potency, µM (series often up to 46.1 µM), usual class: activators; 350,000 tested, 2.9% active; further: nearly all actives have a fitted effect of over 50% in size
Giardia killer: Giardia lamblia killing; activity change, % at 7.66 µM, hits read low; Giardia lamblia trophozoite viability; 340,000 tested, 0.15% active; in the data active means activity change below about -80%; inconclusive means between about -30% and that limit;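 further: parasites exposed to compound for two days anaerobically before the ATP read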
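Compounds were tested on trophozoites seeded at 100 cells/well and held 48 hrs at 37 deg C anaerobically. An ATP-based luminescent kit measured the remaining live cells.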
KB-3-1 tox: kills parental KB-3-1 adenocarcinoma cells; AID 1347075; KB-3-1 viability, CellTiter-Glo ATP luminescence, 72 h; 400,000 tested, 1.4% active; Potency, µM (highest dose often 46.1 µM), most hits filed as cytotoxic; further: nearly all actives have a fitted effect of over 60% in size
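Multi-concentration cytotoxicity screen in KB-3-1 cells grown in DMEM lacking phenol red with 10% FBS. After 72 h at 37 °C with compound, ATP-dependent luminescence was recorded.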
KB-V1 cytotox: kills drug-selected multidrug resistant KB-V1 cells. 400,000 tested, 3.4% active. AID 1347076. Potency, µM (top dose mostly 46.1 µM), hits mostly cytotoxic. KB-V1 MDR cells viability, CellTiter-Glo, 72 h; further: nearly all actives have a fitted effect of over 60% in size
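Cytotoxicity via CellTiter-Glo luminescence after 72 h compound exposure at 37 degrees C. Cells: drug-selected KB-V1 line, DMEM phenol-red free plus 10% FBS. Compounds tested at multiple concentrations; normalized data fitted to concentration-effect curves.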
SW480 rereplic: induces DNA re-replication in SW480 colon adenocarcinoma cells | SW480 DNA re-replication, Hoechst DNA content imaging, 48 h | Potency, µM (doses to about 46.1 µM), hits mostly activators | 340,000 tested, 1.8% active; further: nearly all actives have a fitted effect of over 55% in size
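Cells (250 per well) received 23 nL compound or DMSO by pin tool and were kept 48 hr at 37 C, 5% CO2. Nuclei were then stained with Hoechst for 40 min and scanned for DNA content.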
Each line names hits and unclear results; the compound was inactive in the other large screens. Unless noted, the call rests on the fitted dose curve; in most records, active means well fitted curve in the direction sought with a large enough effect; inconclusive means small, poorly fitted or top-dose-only effect, or another doubt; inactive means no such curve, though single readings can be large; an effect the other way counts as inactive or inconclusive.

COc1ccc(N(C)C(=S)Nc2ccc3nc(C)c(C)nc3c2)cc1	KB-V1 cytotox 13µM
COc1ccc(C(=O)NN(C)c2nc(C(F)(F)F)nc3ccccc23)cc1	MCF10A rereplic 0.033µM, KB-3-1 tox 0.82µM, KB-V1 cytotox 0.73µM, SW480 rereplic inconclusive
COc1ccc(C2CC23N=C(c2ccccc2)OC3=O)cc1 (centres undefined)	MCF10A rereplic 16µM
COCCCNC(=O)[C@H](CSCc1ccccc1)N1Cc2ccccc2C1=O	SW480 rereplic inconclusive
COc1ccc(C2c3ccc4ccccc4c3Oc3ncn(CCN(C)C)c(=N)c32)cc1 (centres undefined)	MCF10A rereplic 20.6µM, KB-3-1 tox inconclusive, KB-V1 cytotox inconclusive, SW480 rereplic inconclusive
CC(=O)C1=C(C)N(Cc2ccco2)C(=O)C1(NC(=O)C1CCCCC1)C(F)(F)F (centres undefined)	KB-V1 cytotox 18µM
Cc1cc(Nc2ccccc2)nc(NCc2ccccc2)n1	MCF10A rereplic 16.4µM, KB-3-1 tox 20.6µM, KB-V1 cytotox 10.3µM, SW480 rereplic inconclusive
Cc1ccc2nc3c(cc(C(=O)NCCCn4ccnc4)n3C)c(=O)n2c1	MCF10A rereplic 15µM, SW480 rereplic inconclusive
Cn1cccc1C(=O)OCC(=O)Nc1sccc1C#N	KB-3-1 tox inconclusive, KB-V1 cytotox 16µM
Cc1ccc(NC(=S)NNC(=O)c2nn(C)cc2Cl)cc1	none
CCOC(=O)[C@]12Cc3c(cc(OC)c(OC)c3OC)[C@H]1N(C1CCCCC1)C(=O)c1cc(OC)ccc12	KB-3-1 tox 3.3µM, KB-V1 cytotox 4.6µM (no result: S-ASM inh, MCF10A rereplic, Giardia killer, SW480 rereplic)
COc1ccc2c(/C=C/c3cc[n+](C)cc3)c[nH]c2c1	KB-3-1 tox 1.8µM, KB-V1 cytotox inconclusive
CCOCCCNC(=O)/C(C#N)=C/c1ccc(Cl)c([N+](=O)[O-])c1	MCF10A rereplic 18µM, KB-3-1 tox inconclusive, KB-V1 cytotox inconclusive
COc1ccc(/C=N/Nc2nnc(Cc3ccccc3)c(=O)[nH]2)cc1	none
Cc1ccc(OCc2ccc(C(=O)Nc3nc4ccccc4n3Cc3ccccc3)o2)c([N+](=O)[O-])c1	MCF10A rereplic 13µM, KB-V1 cytotox inconclusive, SW480 rereplic inconclusive
Cc1ccccc1OCC(O)Cn1c2ccccc2c2ccccc21 (centres undefined)	KB-V1 cytotox 20.6µM, SW480 rereplic 23.1µM
O=C(c1ccc(Cl)cc1)N1CCN(c2ccc([N+](=O)[O-])c(NCc3cccnc3)c2)CC1	S-ASM inh inconclusive, KB-V1 cytotox 21µM
Cc1ccc(NC(=O)NC2CCN(S(=O)(=O)c3ccc(F)cc3)CC2)cc1	none
O=C(CC1C(=O)Nc2ccccc2N1CC(=O)N1CCCC1)Nc1ccc(Br)cc1 (centres undefined)	MCF10A rereplic inconclusive, SW480 rereplic inconclusive
CCc1ccc(-c2cc(C)no2)cc1S(=O)(=O)N1CCOc2ccccc21	MCF10A rereplic inconclusive, KB-V1 cytotox 21µM
Cc1ccc(-n2c(-c3ccccc3)n[nH]c2=S)c(C)c1	MCF10A rereplic 0.651µM, SW480 rereplic inconclusive
O=C(O)c1c(Cl)c(Cl)c(Cl)c(Cl)c1-c1c2cc(I)c(=O)c(I)c-2oc2c(I)c(O)c(I)cc12	none (no result: S-ASM inh, Giardia killer, KB-3-1 tox, KB-V1 cytotox)
CN1CCN(c2nc3c(=O)[nH]c(N)nc3n2C2OC(CO)C(O)C2O)CC1 (centres undefined)	none (no result: S-ASM inh, MCF10A rereplic, SW480 rereplic)
Cc1ccsc1C1NC(=O)c2c(sc3c2CCCC3)N1 (centres undefined)	MCF10A rereplic inconclusive, KB-V1 cytotox 15µM
CC1(C(=O)NCc2ccccc2)Cc2c(-c3ccc(C(N)=O)cc3)ccnc2O1 (centres undefined)	KB-3-1 tox 8.2µM (no result: S-ASM inh, MCF10A rereplic, Giardia killer, SW480 rereplic)
Cc1c(F)cccc1NC(=O)C1CCCN1S(=O)(=O)c1ccc(F)cc1 (centres undefined)	none (no result: S-ASM inh, MCF10A rereplic, Giardia killer, SW480 rereplic)
COC(=O)[C@@]12C[C@@H](CC(=O)NCC3CCCCC3)C(=O)N(Cc3ccccc3)C1=CCC(C)(C)C2	KB-V1 cytotox inconclusive (no result: S-ASM inh, MCF10A rereplic, Giardia killer, SW480 rereplic)
O=C(c1ccco1)N1CCN(c2nc(C(F)(F)F)nc3c2nnn3Cc2ccccc2)CC1	KB-3-1 tox inconclusive, KB-V1 cytotox 2.3µM
Fc1ccc(CN2CCN(C(=S)NCCc3ccccc3)CC2)c(Cl)c1	KB-3-1 tox inconclusive, KB-V1 cytotox 20.6µM
COc1ccc(-c2nc3cnccn3c2NCc2ccccc2)cc1SC1CCCCC1	MCF10A rereplic 12µM, SW480 rereplic inconclusive
O=[N+]([O-])c1ccc(Oc2cccc3cccnc23)c([N+](=O)[O-])c1	MCF10A rereplic 21µM, KB-V1 cytotox 21µM, SW480 rereplic inconclusive
O=C(NC(c1ccco1)c1cc(Cl)c2cccnc2c1O)c1ccsc1 (centres undefined)	KB-3-1 tox inconclusive (no result: S-ASM inh, MCF10A rereplic, Giardia killer, SW480 rereplic)
CSC(=S)NCc1cccnc1	MCF10A rereplic 3.3µM, KB-3-1 tox 26µM, SW480 rereplic 3.7µM
Cc1cc(C)c(C)c(OCCCCn2cnc3ccccc3c2=O)c1	MCF10A rereplic inconclusive, KB-V1 cytotox 23.1µM
CCCCn1c(SCC(=O)NCc2ccco2)nc2c(sc3ccccc32)c1=O	KB-V1 cytotox inconclusive
CC1CCCC(C)N1C(=O)CSc1nc(N)cc(N)n1 (centres undefined)	none
CCOC(=O)C1CCN(S(=O)(=O)c2ccc(-n3cnnn3)c(C)c2)CC1	MCF10A rereplic 12µM, SW480 rereplic inconclusive
CCc1noc(C)c1C(=O)Nc1nc(-c2ccc(OC)cc2)cs1	SW480 rereplic 18µM
Cc1ccc2c(/C=C/c3ccc(N(C)C)cc3)c(C)cnc2c1	KB-3-1 tox inconclusive (no result: S-ASM inh, MCF10A rereplic, Giardia killer, SW480 rereplic)
Cc1sc2ccccc2[n+]1CCCC[n+]1c(C)sc2ccccc21	none (no result: S-ASM inh, MCF10A rereplic, Giardia killer, SW480 rereplic)
O=c1cc(-c2ccccc2)[nH]c2nc3ccccc3n12	MCF10A rereplic 6.5µM, Giardia killer inconclusive, KB-3-1 tox inconclusive, KB-V1 cytotox inconclusive, SW480 rereplic 10µM
O=C(Cn1ncc2c3ccccc3n(Cc3cccc(Cl)c3)c2c1=O)NC1CCCCCC1	none (no result: S-ASM inh, MCF10A rereplic, Giardia killer, SW480 rereplic)
CCN1CCN(Cc2ccc(NC(=O)c3ccc(C)c(NC(=O)c4c[nH]c5cc(C(F)(F)F)ccc5c4=O)c3)cc2C(F)(F)F)CC1	S-ASM inh inconclusive, MCF10A rereplic 11.6µM, KB-3-1 tox 2.31µM, KB-V1 cytotox inconclusive, SW480 rereplic 1.84µM
O=C(c1ccco1)N1CCCC(c2nc3c(nnn3Cc3ccc(Cl)cc3Cl)c(=O)[nH]2)C1 (centres undefined)	KB-V1 cytotox inconclusive
OC(Cn1ccnc1)c1ccc(Cl)cc1Cl (centres undefined)	KB-3-1 tox inconclusive, KB-V1 cytotox inconclusive
Cc1ncc(CO)c(/C=N/Nc2cccc(Cl)n2)c1O	none
N#Cc1ccccc1S(=O)(=O)N1CCN(C(=O)C2CCC2)CC1	none (no result: S-ASM inh)
N/C(=N\OC(=O)/C=C/c1ccccc1)c1ccccn1	none
